The panel holds about 83,000 compounds, 20% with a hit somewhere; the sample as a whole holds those more often.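 In brief: 96-well plates, 48 h treatment, single concentration, percent growth endpoint.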 Unmarked numbers belong to inactive results. The source made the active and inactive calls. The calls were made as follows: active = growth percent below 10; inactive = the rest.

The record followed here is PubChem BioAssay (NCI).

The test system of one experiment is OVCAR-4 ovarian. The experiment can be described thus: NCI-60 one-dose screen, 48 h (100 = growth as untreated, 0 = no growth, -100 = all killed). Conditions: 10 µM unless noted.
As to `Nc1nc(-c2cc3c(cc2Cl)NC(=O)/C3=C/c2ccc(Cl)cc2)cs1`, the growth is 48.6%.
Regarding `Cc1cccc(Cc2cnc(NC(=O)CCc3ccc(C)o3)s2)c1`, the growth was 53.3%.
For `CC(Cl)(CCl)CS(=O)(=O)c1ccc(Cl)cc1` (stereo unspecified), the growth was 111%.
`COc1ccc(Cl)cc1NC(=O)c1cc2c([nH]1)-c1nc(NC(=O)C(C)(C)C)sc1CC2`: the growth was 57%.
On the same count and under the same terms, for `CC(C)(c1ccc(OCC(O)CNCc2ccco2)cc1)c1ccc(OCC(O)CNCc2ccco2)cc1` (stereo unspecified) the value was 96%; for `O=C1CCC(c2c(O)cc(O)c3c(=O)c(O)c(-c4ccc(O)c(O)c4)oc23)N1` (stereo unspecified), 108%.
On to `COc1ccc(Cn2cc3c(c2-c2cc(OC)c(OC)c(OC)c2)CCc2c(CO)noc2-3)cc1`, for which the growth was 68.9%.
In the case of `CC(=O)Cc1cccnc1`, the growth was 108%.
Turning to `CC(/C=C/C=C(\C)[C@H](O)[C@H](C)C(=O)O[C@H]1C[C@H](C)C=C2C=C[C@@]3(C)O[C@@H](O)CC(=O)[C@]3(C)[C@H]21)=C\C=C\C(=O)O`, the growth was 23%.
The same measure, in the same setting: then `Nc1nc(-c2cc3c(cc2Cl)NC(=O)/C3=C/c2ccccc2)cs1`, with 69.6%; and `C=CC(=O)NC(=O)Nc1ccccc1Cl`, with 103%; and `CCOC(=O)c1noc2c1CCc1c-2cn(Cc2ccc(OC)cc2)c1-c1cc(OC)c(OC)c(OC)c1`, with 63.2%.
Still for that read-out and setting: then `C=C1C(=O)O[C@H]2[C@H]1CC/C(COC(=O)OC/C1=C/CC[C@@]3(C)O[C@H]3[C@H]3OC(=O)[C@@H](CN(C)C)[C@@H]3CC1)=C\CC[C@@]1(C)O[C@@H]21`, with 46%.
For the compound `CC1CCC(C(C)C)C(NN)C1` (stereo unspecified), the growth is 111%.
Still for that read-out and setting: then `Cc1cc(SCc2ccc(Cl)cc2Cl)nc(SCc2ccc(Cl)cc2Cl)n1`, with 88.2%; and `CCCC(C)(C)COC(=O)c1cccc(N)c1`, with 117%.
On to `O=C1C(Cl)=C(Nc2cccc3cc4ccccc4nc23)C(=O)c2ccccc21`, for which the growth is 55.4%.
On to `CN(C)CCCOc1c(Br)cc(/C=C/C(=O)N(C)CCc2cc(Br)c(OCCCN(C)C)c(Br)c2)cc1Br`, for which the growth was 79.7%.
`Nc1nccc(=S)[nH]1`: the growth was 114%.
For `C=C1C(=O)O[C@H]2[C@H]1CC/C(COC(=O)CCCC(=O)OC/C1=C/CC[C@@]3(C)O[C@H]3[C@H]3OC(=O)C(=C)[C@@H]3CC1)=C\CC[C@@]1(C)O[C@@H]21`, the growth was 49.2%.
The same measure, in the same setting: for `O=C(NNC(=O)c1ccc([N+](=O)[O-])cc1)c1ccc([N+](=O)[O-])cc1` the value was 93.8%.
With `COc1cc(C(=O)NNC(=O)c2ccccc2C(=O)O)cc(OC)c1OC`, the growth is 77.7%.
In the case of `O=S(c1ccccc1)c1ccc2nnnn2n1` (stereo unspecified), the growth is 111%.
Same read-out and setting: then `Cc1ncc(CO)c(C(=O)O)c1O`, with 103%.
Consider `CCOC(=O)c1noc2c1CCc1cn(Cc3cc(OC)cc(OC)c3)cc1-2`, for which the growth is 113%.
Take `CCCCCC/C=N/Nc1ccc([N+](=O)[O-])cn1`: the growth is 118%.
Same read-out and setting: then `CC[C@@]1(O)C(=O)OCc2c1cc1n(c2=O)Cc2c-1nc1ccccc1c2/C=N/OC(C)(C)C`, with 30.1%.
Turning to `CC(=O)Oc1ccc(C(OC(C)=O)OC(C)=O)cc1`, the growth was 117%.
On the same count and under the same terms, then `C=C1C(=O)O[C@H]2[C@H]1CC/C(COC(=O)n1ccnc1C)=C\CC[C@@]1(C)O[C@@H]21`, with 99.3%; and `C=C1C(=O)O[C@H]2[C@H]1CC/C(C(=O)NCCOCCOCC(=O)Nc1ccc(OC)c(C(N)=O)c1O)=C\CC[C@@]1(C)O[C@@H]21`, with 101%.
Consider `Cc1cc(C)c(O)c(C(=O)CC(Br)C(=O)O)c1` (stereo unspecified), for which the growth is 106%.
Turning to `COc1ccc(-c2ccc(NC(=O)Nc3cccc(C(F)(F)F)c3)c(C)n2)cc1`, the growth is 42.9%.
On to `COc1ccc(Cn2cc(COc3ccc4c5ccnc(C)c5n(CCCc5ccccc5)c4c3)nn2)cc1`, for which the growth was 70.2%.
As for `O=S(=O)(O)c1ccc(F)cc1`, the growth was 105%.
On to `Cc1nccc2c3ccc(OCc4cn(Cc5ccc(Br)cc5)nn4)cc3n(CCCc3ccccc3)c12`, for which the growth is 50.9%.
Turning to `Cl[C@@H]1CCO[C@H](c2cc3ccccc3c3ccccc23)C1`, the growth was 94.8%.
On to `Nc1ncnc2c1c(C(F)(F)F)cn2[C@@H]1O[C@H](CO)[C@@H](O)[C@H]1O`, for which the growth was 24.6%.
For `C#C[C@@]1(O)[C@@H](CO)O[C@@H](n2cc(Br)c3c(Cl)ccnc32)[C@@H]1O`, the growth is 26.9%.

For the next experiment, the system named is SK-OV-3 ovarian. The description is as above. Conditions: 10 µM unless noted.
`Nc1nc(-c2cc3c(cc2Cl)NC(=O)/C3=C/c2ccc(Cl)cc2)cs1`: the growth is 71.8%.
`Cc1cccc(Cc2cnc(NC(=O)CCc3ccc(C)o3)s2)c1`: the growth is 24.5%.
For the compound `CC(Cl)(CCl)CS(=O)(=O)c1ccc(Cl)cc1` (stereo unspecified), the growth was 102%.
For `COc1ccc(Cl)cc1NC(=O)c1cc2c([nH]1)-c1nc(NC(=O)C(C)(C)C)sc1CC2`, the growth is 82.1%.
For `CC(C)(c1ccc(OCC(O)CNCc2ccco2)cc1)c1ccc(OCC(O)CNCc2ccco2)cc1` (stereo unspecified), the growth is 105%.
Turning to `O=C1CCC(c2c(O)cc(O)c3c(=O)c(O)c(-c4ccc(O)c(O)c4)oc23)N1` (stereo unspecified), the growth is 85.1%.
For the compound `COc1ccc(Cn2cc3c(c2-c2cc(OC)c(OC)c(OC)c2)CCc2c(CO)noc2-3)cc1`, the growth is 39.9%.
Same read-out and setting: for `CC(=O)Cc1cccnc1` the value was 114%; for `CC(/C=C/C=C(\C)[C@H](O)[C@H](C)C(=O)O[C@H]1C[C@H](C)C=C2C=C[C@@]3(C)O[C@@H](O)CC(=O)[C@]3(C)[C@H]21)=C\C=C\C(=O)O`, 2.67% (active).
As for `Nc1nc(-c2cc3c(cc2Cl)NC(=O)/C3=C/c2ccccc2)cs1`, the growth was 81.1%.
As for `C=CC(=O)NC(=O)Nc1ccccc1Cl`, the growth is 87.3%.
As for `CCOC(=O)c1noc2c1CCc1c-2cn(Cc2ccc(OC)cc2)c1-c1cc(OC)c(OC)c(OC)c1`, the growth was 65.3%.
Still for that read-out and setting: for `C=C1C(=O)O[C@H]2[C@H]1CC/C(COC(=O)OC/C1=C/CC[C@@]3(C)O[C@H]3[C@H]3OC(=O)[C@@H](CN(C)C)[C@@H]3CC1)=C\CC[C@@]1(C)O[C@@H]21` the value was 87.7%; for `CC1CCC(C(C)C)C(NN)C1` (stereo unspecified), 91.8%; for `Cc1cc(SCc2ccc(Cl)cc2Cl)nc(SCc2ccc(Cl)cc2Cl)n1`, 116%.
For `CCCC(C)(C)COC(=O)c1cccc(N)c1`, the growth was 94.1%.
With `O=C1C(Cl)=C(Nc2cccc3cc4ccccc4nc23)C(=O)c2ccccc21`, the growth is 44.3%.
As to `CN(C)CCCOc1c(Br)cc(/C=C/C(=O)N(C)CCc2cc(Br)c(OCCCN(C)C)c(Br)c2)cc1Br`, the growth is 102%.
Turning to `Nc1nccc(=S)[nH]1`, the growth is 102%.
On the same count and under the same terms, then `C=C1C(=O)O[C@H]2[C@H]1CC/C(COC(=O)CCCC(=O)OC/C1=C/CC[C@@]3(C)O[C@H]3[C@H]3OC(=O)C(=C)[C@@H]3CC1)=C\CC[C@@]1(C)O[C@@H]21`, with 74.5%; and `O=C(NNC(=O)c1ccc([N+](=O)[O-])cc1)c1ccc([N+](=O)[O-])cc1`, with 96.1%.
Consider `COc1cc(C(=O)NNC(=O)c2ccccc2C(=O)O)cc(OC)c1OC`, for which the growth was 52%.
On to `O=S(c1ccccc1)c1ccc2nnnn2n1` (stereo unspecified), for which the growth was 114%.
For the compound `Cc1ncc(CO)c(C(=O)O)c1O`, the growth is 104%.
In the case of `CCOC(=O)c1noc2c1CCc1cn(Cc3cc(OC)cc(OC)c3)cc1-2`, the growth was 101%.
For the compound `CCCCCC/C=N/Nc1ccc([N+](=O)[O-])cn1`, the growth is 81.1%.
The same measure, in the same setting: then `CC[C@@]1(O)C(=O)OCc2c1cc1n(c2=O)Cc2c-1nc1ccccc1c2/C=N/OC(C)(C)C`, with -15.7% (active); and `CC(=O)Oc1ccc(C(OC(C)=O)OC(C)=O)cc1`, with 97.6%.
For `C=C1C(=O)O[C@H]2[C@H]1CC/C(COC(=O)n1ccnc1C)=C\CC[C@@]1(C)O[C@@H]21`, the growth was 85.4%.
With `C=C1C(=O)O[C@H]2[C@H]1CC/C(C(=O)NCCOCCOCC(=O)Nc1ccc(OC)c(C(N)=O)c1O)=C\CC[C@@]1(C)O[C@@H]21`, the growth was 91.6%.
On to `Cc1cc(C)c(O)c(C(=O)CC(Br)C(=O)O)c1` (stereo unspecified), for which the growth is 103%.
Take `COc1ccc(-c2ccc(NC(=O)Nc3cccc(C(F)(F)F)c3)c(C)n2)cc1`: the growth is 82.1%.
Regarding `COc1ccc(Cn2cc(COc3ccc4c5ccnc(C)c5n(CCCc5ccccc5)c4c3)nn2)cc1`, the growth is 95.3%.
As for `O=S(=O)(O)c1ccc(F)cc1`, the growth was 102%.
The same measure, in the same setting: for `Cc1nccc2c3ccc(OCc4cn(Cc5ccc(Br)cc5)nn4)cc3n(CCCc3ccccc3)c12` the value was 81.6%.
As to `Cl[C@@H]1CCO[C@H](c2cc3ccccc3c3ccccc23)C1`, the growth was 97.2%.
The same measure, in the same setting: then `Nc1ncnc2c1c(C(F)(F)F)cn2[C@@H]1O[C@H](CO)[C@@H](O)[C@H]1O`, with 28.2%; and `C#C[C@@]1(O)[C@@H](CO)O[C@@H](n2cc(Br)c3c(Cl)ccnc32)[C@@H]1O`, with 42.1%.
